For part of these data: Results with a measured potency or affinity are listed apart.
Experiments:
Parameters in all cases: scale not given: direction of the effect not stated beside the values
[1] = target: Protein translocase subunit SecA (Escherichia coli (strain K12)) (UniProt P10408); assay: Assay to Identify E. coli SecA ATPase Inhibitors; format: functional; conditions: 30 µM
[2] = target: T1, Ubiquitin-activating enzyme e1, putative (Leishmania donovani (strain BPK282A1)) (UniProt E9BSI1); assay: Leishmania donovani Ubiquitin Activating Enzyme (LdE1); format: functional; conditions: 30 µM
T1 sequence (whole entry): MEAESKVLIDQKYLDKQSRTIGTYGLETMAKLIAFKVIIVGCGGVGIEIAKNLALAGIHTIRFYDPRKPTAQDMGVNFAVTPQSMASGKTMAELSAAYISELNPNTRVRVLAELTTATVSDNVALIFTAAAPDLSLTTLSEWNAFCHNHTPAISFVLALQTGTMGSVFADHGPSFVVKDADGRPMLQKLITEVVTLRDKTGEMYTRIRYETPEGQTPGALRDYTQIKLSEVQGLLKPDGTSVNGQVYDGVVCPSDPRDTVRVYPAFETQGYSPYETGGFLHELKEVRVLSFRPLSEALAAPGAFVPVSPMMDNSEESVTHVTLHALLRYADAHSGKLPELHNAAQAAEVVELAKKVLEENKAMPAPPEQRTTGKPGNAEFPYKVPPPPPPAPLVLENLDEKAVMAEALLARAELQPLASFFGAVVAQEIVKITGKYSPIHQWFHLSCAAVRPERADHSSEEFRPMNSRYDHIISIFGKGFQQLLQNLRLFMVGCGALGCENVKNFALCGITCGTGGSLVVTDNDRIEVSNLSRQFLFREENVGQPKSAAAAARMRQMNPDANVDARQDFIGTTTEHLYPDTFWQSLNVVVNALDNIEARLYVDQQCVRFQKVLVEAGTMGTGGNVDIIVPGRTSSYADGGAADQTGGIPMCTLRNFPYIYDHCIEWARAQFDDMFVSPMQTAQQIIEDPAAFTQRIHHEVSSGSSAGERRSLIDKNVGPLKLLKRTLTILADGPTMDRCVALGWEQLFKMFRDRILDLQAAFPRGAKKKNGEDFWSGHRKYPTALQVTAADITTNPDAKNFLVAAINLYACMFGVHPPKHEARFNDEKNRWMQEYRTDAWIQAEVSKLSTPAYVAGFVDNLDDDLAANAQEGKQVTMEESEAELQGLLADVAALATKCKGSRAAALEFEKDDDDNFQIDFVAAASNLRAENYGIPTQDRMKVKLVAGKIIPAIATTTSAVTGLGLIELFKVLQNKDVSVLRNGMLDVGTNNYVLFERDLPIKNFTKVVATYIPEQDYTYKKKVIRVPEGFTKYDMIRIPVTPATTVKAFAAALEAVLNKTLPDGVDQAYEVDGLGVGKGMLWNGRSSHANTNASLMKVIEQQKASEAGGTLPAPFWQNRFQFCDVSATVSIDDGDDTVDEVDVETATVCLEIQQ

[3] = target: AMP-activated protein kinase, AMPK (Homo sapiens) (UniProt P54646+O43741+P54619+Q9UGJ0+Q9Y478+Q13131+Q9UGI9); assay: AMP-dependent Kinase enzyme assay. An in vitro enzyme assay that detects ADP turnover that is directly proportional to AMPK activity. This uses naive AMPK that is activated during the assay with MK-8722; format: functional; conditions: 30 µM
[4] = target: Sialic acid-binding Ig-like lectin 9 (Homo sapiens) (UniProt Q9Y336); assay: Hs-Siglec9 ALPHAscreen SOP 20170721; conditions: 10 µM
[5] = test system: Trypanosoma cruzi; assay: Trypanosoma cruzi phosphomannomutase and mannose-1-phosphate guanylyltransferase assay; format: functional; conditions: 10 µM
[6] = target: T2, Arginase-2, mitochondrial (Homo sapiens) (UniProt P78540); assay: in vitro enzyme assay to detect the production of urea directly proportional to the activity of Arginase II; format: functional; conditions: 33.3 µM; note: in the data most compounds retested in dose-response had high values
T2 sequence (whole entry): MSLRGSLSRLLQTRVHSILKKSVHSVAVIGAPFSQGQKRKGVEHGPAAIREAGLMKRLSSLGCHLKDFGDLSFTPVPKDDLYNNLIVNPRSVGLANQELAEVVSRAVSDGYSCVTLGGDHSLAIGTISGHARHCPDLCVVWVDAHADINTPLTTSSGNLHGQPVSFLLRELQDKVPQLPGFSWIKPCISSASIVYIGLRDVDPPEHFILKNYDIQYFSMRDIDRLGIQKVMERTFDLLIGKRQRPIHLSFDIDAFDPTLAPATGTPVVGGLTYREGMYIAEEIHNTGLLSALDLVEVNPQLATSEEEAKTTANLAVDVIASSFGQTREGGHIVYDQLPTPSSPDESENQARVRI

[7] = target: T3, Proteasome subunit beta (Trypanosoma cruzi) (UniProt O96673); assay: Trypanosoma cruzi proteasome chymotrypsin-like activity (TcProtChymo) assay.; note: in the data most compounds retested in dose-response had high values; format: functional; conditions: 9.37 µM
T3 sequence (whole entry): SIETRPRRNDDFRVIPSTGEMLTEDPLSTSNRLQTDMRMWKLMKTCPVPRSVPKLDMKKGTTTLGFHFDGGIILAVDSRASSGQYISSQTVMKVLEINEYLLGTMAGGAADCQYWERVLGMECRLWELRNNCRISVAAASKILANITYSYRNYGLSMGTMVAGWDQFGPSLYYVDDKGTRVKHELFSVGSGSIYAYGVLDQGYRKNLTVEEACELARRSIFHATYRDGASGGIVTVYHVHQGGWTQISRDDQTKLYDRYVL

[8] = species: Homo sapiens; assay: To identify inhibition of the IFN signalling (Jak-Stat) pathway via expression of an eGFP reporter gene under the control of an IFN-stimulated response element (ISRE) containing MxA promoter.; format: functional; conditions: 30 µM
[9] = target: T4, Tyrosyl-tRNA synthetase, putative (Trypanosoma cruzi (strain CL Brener)) (UniProt Q4DSP6); assay: Trypanosoma cruzi tyrosyl tRNA synthetase (TcYRS) _High Tyrosine SOP; format: functional; conditions: 30 µM; note: in the data most compounds retested in dose-response had high values
T4 sequence (whole entry): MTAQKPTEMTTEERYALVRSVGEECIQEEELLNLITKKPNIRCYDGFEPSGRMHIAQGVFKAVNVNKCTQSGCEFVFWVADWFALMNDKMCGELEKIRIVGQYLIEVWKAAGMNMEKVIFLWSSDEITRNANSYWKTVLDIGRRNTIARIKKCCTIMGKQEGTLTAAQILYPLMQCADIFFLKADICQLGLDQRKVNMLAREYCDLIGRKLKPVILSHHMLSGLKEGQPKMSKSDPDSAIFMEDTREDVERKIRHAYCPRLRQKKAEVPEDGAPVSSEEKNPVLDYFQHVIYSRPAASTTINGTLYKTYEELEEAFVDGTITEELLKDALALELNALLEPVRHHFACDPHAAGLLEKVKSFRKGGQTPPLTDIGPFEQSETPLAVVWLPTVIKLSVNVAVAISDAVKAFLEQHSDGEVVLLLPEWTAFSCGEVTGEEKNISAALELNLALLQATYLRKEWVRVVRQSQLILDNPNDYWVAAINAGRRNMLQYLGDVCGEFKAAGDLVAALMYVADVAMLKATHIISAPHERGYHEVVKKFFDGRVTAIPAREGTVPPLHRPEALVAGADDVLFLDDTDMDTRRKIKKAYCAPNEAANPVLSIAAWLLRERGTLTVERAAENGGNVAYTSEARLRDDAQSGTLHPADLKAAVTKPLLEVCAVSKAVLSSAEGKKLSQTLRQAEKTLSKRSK

[10] = target: T4, Tyrosyl-tRNA synthetase, putative (Trypanosoma cruzi (strain CL Brener)); assay: Trypanosoma cruzi tyrosyl tRNA synthetase (TcYRS) SOP; format: functional; conditions: 30 µM
[11] = target: Chromo domain-containing protein 1 (Saccharomyces cerevisiae (strain ATCC 204508 / S288c) (Baker's yeast)) (UniProt P32657); assay: ScCHD-1 Enzyme Inhibition Assay; format: functional; conditions: 30 µM; note: in the data most compounds retested in dose-response had high values
Chain of Chromo domain-containing protein 1 (Saccharomyces cerevisiae (strain ATCC 204508 / S288c) (Baker's yeast)) (P32657 whole entry, the tested form may be a part): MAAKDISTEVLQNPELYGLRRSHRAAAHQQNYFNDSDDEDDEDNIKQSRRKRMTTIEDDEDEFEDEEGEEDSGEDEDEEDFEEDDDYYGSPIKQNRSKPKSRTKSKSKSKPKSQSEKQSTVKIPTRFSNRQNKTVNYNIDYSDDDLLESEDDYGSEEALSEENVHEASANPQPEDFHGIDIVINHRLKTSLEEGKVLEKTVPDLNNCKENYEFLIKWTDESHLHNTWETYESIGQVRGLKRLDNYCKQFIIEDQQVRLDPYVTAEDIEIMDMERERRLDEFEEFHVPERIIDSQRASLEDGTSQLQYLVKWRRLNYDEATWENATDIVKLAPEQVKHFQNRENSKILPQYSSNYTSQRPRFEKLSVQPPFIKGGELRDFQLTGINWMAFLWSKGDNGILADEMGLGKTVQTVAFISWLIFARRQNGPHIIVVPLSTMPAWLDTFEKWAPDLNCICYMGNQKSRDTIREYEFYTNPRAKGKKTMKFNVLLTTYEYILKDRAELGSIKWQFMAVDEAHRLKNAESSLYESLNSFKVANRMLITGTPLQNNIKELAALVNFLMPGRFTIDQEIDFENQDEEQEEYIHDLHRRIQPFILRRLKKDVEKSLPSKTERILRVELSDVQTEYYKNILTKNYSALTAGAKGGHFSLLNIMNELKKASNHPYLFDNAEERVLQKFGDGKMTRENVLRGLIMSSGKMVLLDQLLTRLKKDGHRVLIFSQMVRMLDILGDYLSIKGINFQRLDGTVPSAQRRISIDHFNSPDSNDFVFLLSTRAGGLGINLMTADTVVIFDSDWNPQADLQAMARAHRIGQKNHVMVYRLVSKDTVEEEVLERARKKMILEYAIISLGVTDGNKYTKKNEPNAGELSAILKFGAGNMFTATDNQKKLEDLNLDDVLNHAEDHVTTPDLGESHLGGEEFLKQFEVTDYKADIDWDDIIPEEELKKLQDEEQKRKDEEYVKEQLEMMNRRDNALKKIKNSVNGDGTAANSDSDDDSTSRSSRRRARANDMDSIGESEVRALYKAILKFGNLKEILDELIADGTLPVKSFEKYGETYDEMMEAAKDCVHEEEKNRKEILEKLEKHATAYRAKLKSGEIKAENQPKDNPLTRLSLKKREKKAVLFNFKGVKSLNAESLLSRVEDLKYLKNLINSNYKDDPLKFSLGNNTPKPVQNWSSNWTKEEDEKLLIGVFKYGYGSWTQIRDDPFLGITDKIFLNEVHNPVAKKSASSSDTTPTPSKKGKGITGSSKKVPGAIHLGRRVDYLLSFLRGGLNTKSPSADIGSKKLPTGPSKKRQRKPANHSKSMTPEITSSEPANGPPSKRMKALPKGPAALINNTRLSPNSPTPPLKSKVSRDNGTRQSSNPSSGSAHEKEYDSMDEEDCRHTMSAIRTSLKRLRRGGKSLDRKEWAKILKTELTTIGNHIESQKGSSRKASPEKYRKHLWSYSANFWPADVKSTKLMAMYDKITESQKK

Chain of Protein translocase subunit SecA (Escherichia coli (strain K12)) (P10408 whole entry): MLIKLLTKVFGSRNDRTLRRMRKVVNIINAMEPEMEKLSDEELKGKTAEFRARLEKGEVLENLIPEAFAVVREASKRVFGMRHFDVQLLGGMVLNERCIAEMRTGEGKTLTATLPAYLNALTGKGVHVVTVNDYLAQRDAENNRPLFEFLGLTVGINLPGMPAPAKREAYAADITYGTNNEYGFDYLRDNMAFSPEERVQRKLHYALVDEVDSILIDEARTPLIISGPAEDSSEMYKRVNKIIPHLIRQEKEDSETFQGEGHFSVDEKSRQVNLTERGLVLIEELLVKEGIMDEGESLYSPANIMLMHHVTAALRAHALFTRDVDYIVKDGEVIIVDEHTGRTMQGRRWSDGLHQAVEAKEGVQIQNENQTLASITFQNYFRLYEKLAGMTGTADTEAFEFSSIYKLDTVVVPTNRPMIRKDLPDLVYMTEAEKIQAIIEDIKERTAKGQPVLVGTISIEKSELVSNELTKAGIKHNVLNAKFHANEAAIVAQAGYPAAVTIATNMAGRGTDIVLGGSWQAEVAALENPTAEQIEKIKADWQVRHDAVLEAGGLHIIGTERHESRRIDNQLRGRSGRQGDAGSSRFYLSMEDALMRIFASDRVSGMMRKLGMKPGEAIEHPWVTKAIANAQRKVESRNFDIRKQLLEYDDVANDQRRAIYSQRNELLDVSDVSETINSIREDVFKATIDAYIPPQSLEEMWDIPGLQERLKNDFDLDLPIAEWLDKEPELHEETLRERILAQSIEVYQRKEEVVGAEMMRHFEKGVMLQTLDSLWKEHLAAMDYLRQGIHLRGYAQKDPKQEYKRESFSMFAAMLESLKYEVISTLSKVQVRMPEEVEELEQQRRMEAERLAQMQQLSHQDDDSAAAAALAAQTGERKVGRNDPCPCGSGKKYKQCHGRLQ
Chain of Sialic acid-binding Ig-like lectin 9 (Homo sapiens) (Q9Y336 whole entry): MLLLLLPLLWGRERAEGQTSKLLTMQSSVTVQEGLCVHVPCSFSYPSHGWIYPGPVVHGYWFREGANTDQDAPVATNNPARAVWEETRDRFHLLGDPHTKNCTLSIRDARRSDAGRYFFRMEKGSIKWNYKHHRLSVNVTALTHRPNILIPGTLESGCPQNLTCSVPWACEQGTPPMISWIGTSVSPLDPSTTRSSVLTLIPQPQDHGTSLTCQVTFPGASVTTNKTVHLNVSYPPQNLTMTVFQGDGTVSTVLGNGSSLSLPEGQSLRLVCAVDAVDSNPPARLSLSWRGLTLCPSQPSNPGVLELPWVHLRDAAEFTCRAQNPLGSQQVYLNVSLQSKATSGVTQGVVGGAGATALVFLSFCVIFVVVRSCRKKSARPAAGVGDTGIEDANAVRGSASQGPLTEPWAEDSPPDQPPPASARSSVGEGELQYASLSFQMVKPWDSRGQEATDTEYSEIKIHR

| SMILES | Percent Effect [1] | Percent Effect [2] | Percent Effect [3] | Percent Effect [4] | Percent Effect [5] | Percent Effect [6] | Percent Effect [7] | Percent Effect [8] | Percent Effect [9] | Percent Effect [10] | Percent Effect [11] |
| --- | --- | --- | --- | --- | --- | --- | --- | --- | --- | --- | --- |
| N#Cc1cccc(NC(=O)N[C@H](CO)c2ccccc2)c1 | -2.38% | 5.41% | 5.16% | 5.37% | -1.35% | 3.33% | 11.6% | 5.19% | 1.59% | 12.2% | -2.38% |
| CCN1CCC(c2nc3ccc(NC(C)C)cn3n2)CC1 | -3.94% | -2.7% | -138% | -3.17% | 7.62% | -1.25% | 4.48% | -12.5% | 5.94% | 11% | 0.337% |
| CCCNC(=O)N1CCN(Cc2cc(C)no2)CC1 | -3.25% | 23.7% | -8.42% | -2.41% | 6.07% | -2.16% | 17.5% | 2.72% | 8.37% | 23.5% | -7.68% |
| Cc1nc(CNC(=O)NCC(O)c2cccc(Cl)c2)cs1 (stereo unspecified) | -1.26% | 2.7% | -4.33% | 3.81% | -8.69% | -4.29% | 23.4% | 6.47% | 0.529% | 4.88% | -3.89% |
| CSCc1cccc(S(=O)(=O)NCCCN2CCOCC2)c1 | -6.05% | 5.2% | 1.35% | 8.61% | 3.64% | -6.9% | 3.33% | -22.2% | 4.3% | 11.1% | -3.9% |
| COc1cccc(COCC(=O)N2CCCC(N3CCCC3)CC2)c1 (stereo unspecified) | -1.29% | -10.5% | 4.62% | -2.23% | 2.26% | 0% | 6.52% | -5.01% | 14.2% | 7.32% | -0.94% |
| CNS(=O)(=O)Cc1ccc(CNC(=O)Nc2cn[nH]c2)cc1 | -5.68% | 20.2% | 6.15% | -12.1% | -3.68% | 1.52% | 8.11% | 18.9% | 2.46% | 13.9% | -0.403% |
| c1ccc(Cn2cccn2)c(CNCC2CNc3ccnn3C2)c1 (stereo unspecified) | -5.51% | 10.4% | -9.17% | 10.9% | 13.5% | -4.63% | 13.3% | 3.57% | 16.5% | 21.9% | -11% |
| CCCc1cc(=O)[nH]c2nnc(SCC(=O)NCc3ccc(C)cc3)n12 | -0.143% | 13.7% | -0.135% | 6.56% | 3.33% | 13.6% | 20.2% | 16.9% | 6.45% | 17.5% | -7.5% |
| CCCc1cc(C(=O)N(C)Cc2cnc3ccccc3n2)n(C)n1 | -7.11% | 5.2% | 2.82% | 6.76% | 2.06% | 11% | 8.82% | 7.96% | 7.53% | 11.1% | 2.1% |
| Cc1cn2nc(N3CCCN(Cc4noc(C)n4)CC3)sc2n1 | -4% | 11.4% | 7.75% | 2.12% | -2.97% | 1.94% | 13.4% | 0.85% | 7.29% | 12.7% | -14.4% |
| COCc1n[nH]/c(=N/C(=O)COc2cnc(C)cc2O)s1 | -1.58% | -5.26% | 2.8% | 1.24% | -6.33% | -1.18% | 9.3% | -1.08% | 3.19% | 5.2% | -4.33% |
| Cc1cc(NC(=O)NCc2ccccn2)n(C)n1 | -3.34% | -6.33% | 3.11% | 5.94% | 0.103% | -2.37% | 15.6% | -16.7% | 2.08% | 12.7% | -12.3% |
| O=C(Cn1cccnc1=O)NC(Cc1ccsc1)c1ccccn1 (stereo unspecified) | -10% | 14.9% | 0.845% | 8.55% | 1.98% | 0.232% | 5.3% | 2.88% | 5.38% | 9.09% | -19.6% |
| CCc1cnc(CNc2ccc(C(=O)N3CCCC(C)C3)cc2C)o1 (stereo unspecified) | -1.36% | -5.2% | 6.76% | -0.151% | -0.936% | -1.78% | 8.78% | 25.1% | -0.971% | 0% | -5.54% |
| CC(C)NC(=O)N1CCC2(CC(C(=O)NCc3cccnc3)=NO2)C1 (stereo unspecified) | -0.964% | 2.67% | 4.37% | 10.3% | -5.99% | -2.69% | 8.89% | 8.43% | -3.12% | 0% | 1.61% |
| Cc1cccnc1NC(=O)CC1(Cn2cnnn2)CCCCC1 | -5.51% | 21.1% | -0.535% | 3.53% | 1.66% | 1.18% | 9.11% | -4.12% | 3.19% | 13% | -13.8% |
| CCOc1ccc(CC(=O)N2CCN(c3nccn3C)CC2)cc1 | -0.699% | 13% | 1.57% | 3.44% | -5.62% | -7.1% | 18.6% | 9.26% | 4.23% | 14.1% | -6.41% |
| Cn1c(C(=O)N2CCC(C(=O)N3CCCC3)CC2)c(Cl)c2ccccc21 | -4.1% | 5.33% | -1.92% | 6.11% | 2.82% | 2.6% | 25.5% | 0.0464% | 8.2% | 13.6% | -6.83% |
| COCCN1C(=O)CO[C@H]2CN(Cc3c[nH]nc3-c3ccccc3)C[C@@H]21 | -5.09% | 12.2% | 8.07% | 9.93% | 2.77% | -5.8% | 2.34% | 19.6% | 2.15% | 6.49% | -22.8% |
| CN(Cc1ccccc1F)C(=O)CS(=O)(=O)Cc1ccc(Cl)c(Cl)c1 | 0.269% | 10.4% | 6.8% | 0.809% | 2.06% | -8.21% | 4.29% | 9.03% | -6.67% | -296% | -20.3% |

Source: ChEMBL document CHEMBL3988442, “University of Dundee, Small-Polar-MMV Screening Library” (2021)
